# Source: PubChem
# Shown are actives, neighbours in structure and some others; about 3.1% of the full set was active somewhere.
# p53null 32C tox = selectivity test: cytotoxicity in p53 null cells, permissive temperature. H1299-neo p53 null cells, ATP luminescence, 24 h, 32C. Potency, µM (top dose mostly 46.1 µM), for the others: at the highest dose activity change, negative = cytotoxicity, hits mostly cytotoxic. 55,000 tested, 0.62% active;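 also: 0% = DMSO only and -100% = full killing by 100 µM tamoxifen; nearly all actives have a fitted effect of over 55% in size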
#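 We seeded p53-null H1299-neo cells, incubated them overnight at 37C, and added compounds across a range up to 46 uM. After 24 hours at 32C, ATP reagent was applied for 20 min at room temperature and luminescence recorded.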
# p53null 39C tox = selectivity test: cytotoxicity in p53 null cells, nonpermissive temperature | H1299 p53-null (neo) cells, 39C, ATPlite viability, 24 h | Potency, µM (titrated, usually from 46.1 µM), for inactives: top-dose activity, negative = cell killing, most hits filed as cytotoxic | 55,000 tested, 0.97% active;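 also: 0% = DMSO only and -100% = full killing by 100 µM tamoxifen; nearly all actives have a fitted effect of over 50% in size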
#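 Temperature-shift cytotoxicity format: compound titrations on p53-null or A138V-expressing H1299 cells held 24 hr at 39C, cell ATP then measured, AC50 from Hill model.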
# OvCa metastasis = blocks SKOV3ip1 adhesion and invasion in omental model. SKOV3ip1-GFP adhesion/invasion on 3D omental model, fluorescence. Potency, µM (highest dose often 45.8 µM), for inactives: top-dose activity change, negative = inhibition, hits mostly inhibitors. 46,000 tested, 0.1% active;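 also: plate controls were DMSO wells for no effect and tomatine positive control wells for full effect; nearly all actives have a fitted effect of over 65% in size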
#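 Adhesion/invasion was scored as fixed GFP-labeled SKOV3ip1 cell counts (488/509 nm), normalized to DMSO and tomatine controls. Cancer cells in serum-free medium, with four compound doses (0.36-46 umol/L), sat 2 hr at RT then 16 hr at 37 C on a 48 hr fibroblast/mesothelial/ECM culture.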
# mTORC1 inh = reduces mTORC1 signaling in Tsc2 and p53 null MEF cells. Tsc2-/- p53-/- MEF, phospho-rpS6 immunofluorescence/PI, 24 h. 44,000 tested, 0.78% active. Potency, µM (series often up to 38.3 µM), inactives show at the highest dose activity change, negative = inhibition, most hits filed as inhibitors;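 also: plate controls were DMSO for no effect and rapamycin for full effect; nearly all actives have a fitted effect of over 50% in size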
#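 Immunofluorescence of rpS6 phosphorylation in Tsc2-/-, p53-/- MEFs after 24 h compound exposure, normalized to propidium iodide signal. Activity is expressed as % positive cells, thresholded with 7.5 nM rapamycin.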
# PMP22 txn = modulators of PMP22 gene transcription in S16 Schwann cells; S16 Pmp22-F2sN Schwann cells, FLuc/NLuc coincidence luminescence, 24 h; Potency, µM (series often up to 57.5 µM), for inactives: at the top dose activity change, negative = inhibition, hits mostly inhibitors; 43,000 tested, 2% active; AID 1508649; active = clear falling dose curves in both reporters; inconclusive = both reporters move, but less clearly or upward; inactive = either reporter flat; the % is the NLuc reporter signal
#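 Schwann cells carrying the coincidence reporter were exposed to library compounds for 24 h at 37C, then lysed and read for FLuc and, after quenching, NLuc luminescence on a CCD imager.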
# S16 F2sN tox = toxic to S16 Pmp22-F2sN Schwann cells; S16 Pmp22-F2sN Schwann cells viability, CellTiter-Glo, 24 h; 43,000 tested, 0.48% active; Potency, µM (doses to about 57.5 µM), inactives show at the highest dose activity change, negative = cytotoxicity, actives largely listed as cytotoxic; also: nearly all actives have a fitted effect of over 65% in size
#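 S16 Pmp22-F2sN Schwann cells (500-1,000/well) in phenol-red-free DMEM with 10% FBS received 23 nL compound by pin tool for 24 h at 37 °C. Viability was then read as CellTiter-Glo luminescence after 15 min at room temperature.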
# Starred values were filed as active, the others as inactive; i = inactive; u = inconclusive; x = no result given. Unless noted, calls follow the shape of the dose curve; as a rule, active = well fitted curve in the direction sought with a large enough effect; inconclusive = small, poorly fitted or top-dose-only effect, or another doubt; inactive = no such curve, though single readings can be large; an effect the other way counts as inactive or inconclusive. Unless noted, % is scaled to controls: 0 for no effect and ±100 for the full control effect; potency is read from the fitted curve at half-maximal effect.
SMILES,p53null 32C tox,p53null 39C tox,OvCa metastasis,mTORC1 inh,PMP22 txn,S16 F2sN tox
O=C1NC(O)CCN1[C@@H]1O[C@H](CO)[C@H](O)[C@H]1O (some centres not stated),x,x,-15.1%,x,x,x
CC(C)CCn1c(/C=C/c2ccccc2)nc2ccccc21,u,u,-1.6%,-19.7%,u,-11.0%
CN1CCC[C@H]1CCO[C@](C)(c1ccccc1)c1ccc(Cl)cc1,x,x,3.5%,x,x,x
O=C(C=Cc1ccc(/C=C/C(=O)Nc2ccc(C3=NCCN3)cc2)cc1)Nc1ccc(C2=NCCN2)cc1,x,x,-5.5%,x,x,x
CC(C)c1cnn2c(NCc3ccccc3)cc(NCCCCCCN)nc12,x,x,-29.4%,x,x,x
CCc1ccc(OCC(=O)N(Cc2ccc(C)cc2)Cc2ccco2)cc1,22.3%,11.0%,1.9%,4.14µM*,u,7.6%
CN1CCN(C2(CNC(=O)c3ccc(C(C)(C)C)cc3)CCCCC2)CC1,-2.0%,-16.6%,i,16.5µM*,u,u
CCOC(=O)c1c(NC(=O)c2ccc(S(=O)(=O)N(CCOC)CCOC)cc2)sc2c1CC(C)(C)NC2(C)C,-3.8%,4.6%,u,11.7µM*,-31.5%,u
COc1ccc2cc(-c3nc4ccc(C(=O)O)cc4[nH]3)c(=O)oc2c1,1.58µM*,-2.1%,1.0%,-0.8%,-0.6%,-3.3%
CN(C)CCN(Cc1ccco1)C(=O)c1oc2ccccc2c1NC(=O)c1cccc(F)c1,5.4%,12.6µM*,u,u,u,u
CCN(CC)S(=O)(=O)c1ccc2c(c1)c(=O)c(C(=O)NCc1ccccc1)cn2C,8.3%,13.0%,5.1%,-7.8%,u,-0.9%
Cc1cc(OCCCS(C)(=O)=O)cc(C)c1-c1cccc(COc2ccc3c(c2)OC[C@H]3CC(=O)O)c1,x,x,-9.1%,x,x,x
CCCCN(CC)CCNC(=O)C1CCN(c2nnc(C)c3c(C)n(-c4ccc(C)cc4)nc23)CC1,18.7%,-20.8%,u,14.7µM*,u,u
Cc1oc2ccc(O)c(CN(C)Cc3ccccc3)c2c1C(=O)Nc1cccc(C(F)(F)F)c1,16.7%,22.4µM*,-9.7%,u,u,u
CC[C@H](C)n1cc(C)c2c(C(=O)NCc3c(C)cc(C)[nH]c3=O)cc(-c3ccc(N4CCNCC4)nc3)cc21,x,x,-18.8%,x,x,x
CCCCN(C)CC(O)Cn1cc(/C=C/C(=O)c2ccc(OC)c(OC)c2)c2ccccc21 (configuration not stated),u,12.6µM*,-22.2%,u,u,-23.9%
Cc1cc2c(F)c(Oc3ncnn4cc(OC[C@@H](C)O)c(C)c34)ccc2[nH]1,x,x,7.6%,x,x,x
CCCCN(C)CC(O)Cn1cc(/C=C/C(=O)c2ccc(C)cc2)c2ccccc21 (configuration not stated),15.8µM*,22.4µM*,u,u,u,u
CCCCC(CC)CNC(=O)c1ccc(Cn2c(=O)[nH]c3cc(OC)c(OC)cc3c2=O)cc1 (configuration not stated),-11.0%,12.6µM*,-0.6%,u,u,-14.2%
CCc1c(C)sc2c1CCN(Cc1ccc(F)cc1)C2c1ccccc1 (configuration not stated),28.2%,u,-1.1%,0.0%,u,8.91µM*
CCOC(=O)c1c(C)oc2ccc(N(C(=O)Oc3ccccc3)S(=O)(=O)c3ccc(CC)cc3)cc12,38.9%,52.8%,-4.6%,-3.8%,u,-1.6%
CCCN(CCC)CC(O)Cn1cc(/C=C/C(=O)c2ccc(C)cc2)c2ccccc21 (configuration not stated),u,u,u,-10.1%,u,u
CCCN1C(=O)C(O)(CC(=O)c2ccc(CC)cc2)c2ccccc21 (configuration not stated),11.0%,27.0%,9.0%,14.7µM*,5.6%,-24.6%
C#C[C@]1(O)CC[C@@H]2[C@@H]3CCc4cc(O)ccc4[C@H]3CC[C@@]21C,x,x,-8.4%,x,x,x
COC(=O)c1ccc(C2C=C(c3ccc(Cl)cc3)Nc3nc4ccccc4n32)cc1 (configuration not stated),10µM*,10µM*,-18.1%,u,u,-24.2%
SMILES,p53null 32C tox,p53null 39C tox,OvCa metastasis,mTORC1 inh,PMP22 txn,S16 F2sN tox
O=C(Cn1c(=O)c2ccccc2n(CC(=O)Nc2ccccc2F)c1=O)NCCc1ccccc1,5.2%,8.7%,i,-11.7%,-7.1%,0.1%
Cc1cccc(N2CCN(C(=O)c3cnn(-c4cccc(Cl)c4C)c3C3CCNCC3)CC2)c1C,11.1%,-26.8%,u,16.5µM*,u,u
O=C(c1cnc(N2CCOCC2)c2ccccc12)N1CCN(c2ccccc2)CC1,-2.5%,12.6µM*,5.7%,-4.2%,u,-2.7%
CCCCN(C)CCNC(=O)c1cc(-c2ccc(Cl)s2)nc2ccccc12,8.2%,12.6µM*,i,u,u,u
COC(=O)c1c(SCC(=O)Nc2cc(OC)cc(OC)c2)[nH]c2ccc(C)cc2c1=O,u,3.16µM*,-0.9%,-10.6%,-6.0%,u
CC(C)c1c(C(=O)Nc2ccccc2)c(-c2ccccc2)c(-c2ccc(F)cc2)n1CC[C@H](O)C[C@@H](O)CC(=O)O,x,x,-19.4%,x,x,x
CC(C)(C)c1ccc(OCC(=O)NCC2(N3CCOCC3)CCCCC2)cc1,u,u,i,u,u,u
CCOC(=O)c1ccc(N2C(=O)c3n[nH]c(-c4ccco4)c3C2c2ccc(OCC)cc2)cc1 (configuration not stated),31.5%,39.7%,u,13.1µM*,u,u
CC1CCN(S(=O)(=O)c2ccc(C(=O)Nc3sc4c(c3C(N)=O)CC(C)(C)NC4(C)C)cc2)CC1,14.8%,7.9%,u,18.5µM*,u,u
CCOCc1cc(CN2CCN(c3cccc(C(F)(F)F)c3)CC2)c(O)c2ncccc12,u,u,-13.1%,u,4.5µM*,u
COc1cccc(C2=C(C(C)=O)Sc3nncn3N2C(C)=O)c1,-8.5%,-1.5%,-17.7%,-10.0%,u,u
Oc1ccc(-c2ccc(-c3cc(Nc4cccc(CNC5CC5)c4)n[nH]3)cc2)c(O)c1,x,x,19.7%,x,x,x
Cc1ccccc1OCc1ccc(-c2nc(C#N)c(NCCCN(C)C)o2)o1,9.1%,-24.4%,-1.3%,5.85µM*,u,u
CC(C)(C)c1cc(C(C)(C)C)c(NC(=O)c2c[nH]c3ccccc3c2=O)cc1O,x,x,-10.6%,x,x,x
CCOc1ccc(-c2nonc2NC(=O)c2oc3cc(C)ccc3c2C)cc1,8.2%,0.7%,-4.8%,u,-41.6%,3.2%
O=c1c(-c2ccc(O)cc2)coc2cc(OC3O[C@H](CO)[C@H](O)[C@H](O)[C@H]3O)cc(O)c12 (some centres not stated),x,x,-37.6%,x,x,x
CCCCc1ccc(NC(=O)c2cc3c(=O)n4ccccc4nc3s2)cc1,-3.4%,-0.8%,-3.1%,2.7%,-10.1%,10.0%
C[C@]12CC[C@@H]3c4ccc(O)cc4CC[C@H]3[C@H]1[C@@H](O)[C@@H](O)[C@H]2O,x,x,6.9%,x,x,x
